# Data published in the supplement of paper PMC8728848.
# This is one part of a sample in which the strongest signals are shown more often than they occur.
# Legend:
# Assay in all cases: glycan array binding signal (z-score within array); higher = stronger binding
# Conditions in all cases: glycan notation: IUPAC condensed, linker removed
# [1] = target: Fuc(a1-2)Gal(b1-3)[Fuc(a1-4)]GlcNAc(b1-3)[Fuc(a1-3)[Gal(b1-4)]GlcNAc(b1-6)]Gal(b1-4)Glc
# Outline: (§1)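 Glycan array data came from 3228 arrays in the Consortium for Functional Glycomics database, and only arrays with an available protein sequence were kept. Glycan names were put into IUPAC-condensed notation, and columns mapping to the same glycan were averaged. The binding signal is a within-array Z-score, averaged across arrays of one protein sequence run at different concentrations or buffers and across linkers. A negative Z-score can be read as non-binding.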
# [2] = target: Fuc(a1-2)Gal(b1-4)Fuc(a1-3)]GlcNAc(b1-2)Man(a1-3)[Fuc(a1-2)Gal(b1-4)[Fuc(a1-3)]GlcNAc(b1-2)Man(a1-6)]Man(b1-4)GlcNAc(b1-4)GlcNAc
# Outline: as §1
# [3] = target: Fuc(a1-2)Gal(b1-4)[Fuc(a1-3)]GlcNAc(b1-3)Gal(b1-4)[Fuc(a1-3)]GlcNAc
# Outline: as §1
# Fuc(a1-2)Gal6S(b1-4)Glc = target: Fuc(a1-2)Gal6S(b1-4)Glc
# Outline: as §1
# [4] = target: Fuc(a1-2)[Gal(a1-3)]Gal(b1-3)GlcNAc(b1-2)Man(a1-3)[Fuc(a1-2)[Gal(a1-3)]Gal(b1-3)GlcNAc(b1-2)Man(a1-6)]Man(b1-4)GlcNAc(b1-4)GlcNAc
# Outline: as §1
# [5] = target: Fuc(a1-2)[Gal(a1-3)]Gal(b1-4)Glc
# Outline: as §1
# [6] = target: Fuc(a1-2)[Gal(a1-3)]Gal(b1-4)GlcNAc(b1-2)Man(a1-3)[Fuc(a1-2)[Gal(a1-3)]Gal(b1-4)GlcNAc(b1-2)Man(a1-6)]Man(b1-4)GlcNAc(b1-4)GlcNAc
# Outline: as §1
# [7] = target: Fuc(a1-2)[GalNAc(a1-3)]Gal(b1-4)[Fuc(a1-3)]GlcNAc
# Outline: as §1
# [8] = target: Fuc(a1-3)[Gal(b1-4)]GlcNAc(b1-3)Gal(b1-3)[Fuc(a1-4)]GlcNAc
# Outline: as §1
# [9] = target: Fuc(a1-3)[Gal(b1-4)]GlcNAc(b1-3)GalNAc
# Outline: as §1
# [10] = target: Fuc(a1-3)[Gal(b1-4)]GlcNAc6S
# Outline: as §1
# Fuc(a1-4)GlcNAc = target: Fuc(a1-4)GlcNAc
# Outline: as §1
# Fuc(b1-3)GlcNAc = target: Fuc(b1-3)GlcNAc
# Outline: as §1
# [11] = target: Gal(a1-4)Gal(b1-3)GlcNAc(b1-2)Man(a1-3)[Gal(a1-4)Gal(b1-3)GlcNAc(b1-2)Man(a1-6)]Man(b1-4)GlcNAc(b1-4)GlcNAc
# Outline: as §1
# Gal(b1-2)Gal = target: Gal(b1-2)Gal
# Outline: as §1
# [12] = target: Gal(b1-3)GalNAc(a1-3)[Fuc(a1-2)]Gal(b1-4)GlcNAc
# Outline: as §1
# [13] = target: Gal(b1-3)GlcNAc(b1-3)Gal(b1-4)Glc
# Outline: as §1
# [14] = target: Gal(b1-3)[Fuc(a1-4)]GlcNAc(b1-3)Gal(b1-3)[Fuc(a1-4)]GlcNAc
# Outline: as §1
# [15] = target: Gal(b1-3)[Fuc(a1-4)]GlcNAc(b1-6)GalNAc
# Outline: as §1
# [16] = target: Gal(b1-4)GlcNAc(b1-2)Man(a1-6)[Man(a1-3)]Man(b1-4)GlcNAc(b1-4)GlcNAc
# Outline: as §1
# [17] = target: Gal(b1-4)GlcNAc(b1-3)Gal(b1-4)GlcNAc
# Outline: as §1
# [18] = target: Gal(b1-4)GlcNAc(b1-3)Gal(b1-4)GlcNAc(b1-2)Man(a1-3)[Gal(b1-4)GlcNAc(b1-3)Gal(b1-4)GlcNAc(b1-2)Man(a1-6)]Man(b1-4)GlcNAc(b1-4)GlcNAc
# Outline: as §1
# [19] = target: Gal(b1-4)GlcNAc(b1-3)Gal(b1-4)GlcNAc(b1-3)Gal(b1-4)GlcNAc(b1-3)Gal(b1-4)GlcNAc(b1-3)Gal(b1-4)GlcNAc(b1-2)[Gal(b1-4)GlcNAc(b1-3)Gal(b1-4)GlcNAc(b1-3)Gal(b1-4)GlcNAc(b1-3)Gal(b1-4)GlcNAc(b1-3)Gal(b1-4)GlcNAc(b1-6)]Man(a1-6)[Gal(b1-4)GlcNAc(b1-3)Gal(b1-4)GlcNAc(b1-3)Gal(b1-4)GlcNAc(b1-3)Gal(b1-4)GlcNAc(b1-3)Gal(b1-4)GlcNAc(b1-2)Man(a1-3)]Man(b1-4)GlcNAc(b1-4)[Fuc(a1-6)]GlcNAc
# Outline: as §1
# [20] = target: Gal(b1-4)GlcNAc(b1-3)[GlcNAc(b1-6)]Gal(b1-4)GlcNAc
# Outline: as §1
# [21] = target: Gal(b1-4)GlcNAc(b1-6)[Gal(b1-4)GlcNAc(b1-3)]GalNAc
# Outline: as §1
# [22] = target: Gal3S(b1-3)[Fuc(a1-4)]GlcNAc
# Outline: as §1
# GalNAc(a1-3)GalNAc = target: GalNAc(a1-3)GalNAc
# Outline: as §1
# GalNAc(b1-3)GalNAc = target: GalNAc(b1-3)GalNAc
# Outline: as §1
# GalNAc(b1-4)Gal(b1-4)Glc = target: GalNAc(b1-4)Gal(b1-4)Glc
# Outline: as §1
# GalNAc(b1-4)GlcNAc = target: GalNAc(b1-4)GlcNAc
# Outline: as §1
binder,measurement,setting,value
"XTP3-B-MRH2 (Homo sapiens), Q96DZ1 (protein) EFLSGSYCFRGGVGWWKYEFCYGKHVHQYHEDKDSGKTSVVVGTWNQEEHIEWAKKNTARAYHLQDDGTQTVRMVSHFYGNGDICDITDKPRQVTVKLKCKESDSPHAVTVYMLEPHSCQYILGVESPVICKILDTA",glycan array binding signal (z-score),[1],2.32
same,glycan array binding signal (z-score),[2],2.2
same,glycan array binding signal (z-score),[3],-0.464
same,glycan array binding signal (z-score),Fuc(a1-2)Gal6S(b1-4)Glc,0.258
same,glycan array binding signal (z-score),[4],2.72
same,glycan array binding signal (z-score),[5],1.19
same,glycan array binding signal (z-score),[6],2.95
same,glycan array binding signal (z-score),[7],-0.177
same,glycan array binding signal (z-score),[8],-2.1
same,glycan array binding signal (z-score),[9],-0.079
same,glycan array binding signal (z-score),[10],-0.412
same,glycan array binding signal (z-score),Fuc(a1-4)GlcNAc,2.2
same,glycan array binding signal (z-score),Fuc(b1-3)GlcNAc,-0.321
same,glycan array binding signal (z-score),[11],0.355
same,glycan array binding signal (z-score),Gal(b1-2)Gal,-0.575
same,glycan array binding signal (z-score),[12],0.353
same,glycan array binding signal (z-score),[13],0.052
same,glycan array binding signal (z-score),[14],3.38
same,glycan array binding signal (z-score),[15],-0.084
same,glycan array binding signal (z-score),[16],2.47
same,glycan array binding signal (z-score),[17],0.386
same,glycan array binding signal (z-score),[18],3.21
same,glycan array binding signal (z-score),[19],-0.908
same,glycan array binding signal (z-score),[20],0.199
same,glycan array binding signal (z-score),[21],0.934
same,glycan array binding signal (z-score),[22],0.892
same,glycan array binding signal (z-score),GalNAc(a1-3)GalNAc,5.08
same,glycan array binding signal (z-score),GalNAc(b1-3)GalNAc,-1.03
same,glycan array binding signal (z-score),GalNAc(b1-4)Gal(b1-4)Glc,-0.842
same,glycan array binding signal (z-score),GalNAc(b1-4)GlcNAc,2.09
